High-throughput results as filed in PubChem.
AmpC no deterg: inhibitors of E. coli AmpC beta-lactamase without detergent. AmpC nitrocefin hydrolysis, absorbance 480 nm, 0.0001% Triton. AID 485341. P00811. Potency, µM (top dose mostly 57.1 µM), for inactives: at the highest dose activity change, negative = inhibition, most hits filed as inhibitors. hit rate 0.52% among 330,000;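 further: plate controls were no compound for no effect and no enzyme for full effect; nearly all actives have a fitted effect of over 20% in size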
Target sequence (P00811 whole entry, looked up): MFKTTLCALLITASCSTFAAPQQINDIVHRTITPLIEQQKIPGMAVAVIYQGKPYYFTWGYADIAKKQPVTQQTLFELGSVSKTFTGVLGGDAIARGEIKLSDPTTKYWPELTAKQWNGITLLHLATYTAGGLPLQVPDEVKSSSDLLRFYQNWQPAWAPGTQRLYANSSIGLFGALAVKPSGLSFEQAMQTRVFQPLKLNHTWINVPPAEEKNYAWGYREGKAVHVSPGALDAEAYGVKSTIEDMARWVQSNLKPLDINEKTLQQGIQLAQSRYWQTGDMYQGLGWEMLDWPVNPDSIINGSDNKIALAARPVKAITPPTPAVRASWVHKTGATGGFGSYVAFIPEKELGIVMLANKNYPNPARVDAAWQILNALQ
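20 mM phosphate pH 7.0 + 0.01% (detergent screen) or 0.0001% Triton X-100; 5.3 nM AmpC reagent; cpd preinc 15 min RT; nitrocefin (800 uM stock) to start; A480 q20 s × 4 min; Activity was normalised to no-enzyme and no-compound control wells.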
Sm TGR block: S. mansoni TGR enzyme inhibition; purified TGR, DTNB reduction, TNB absorbance 405 nm; Potency, µM (doses to about 114 µM), for the others: top-dose activity change, negative = inhibition, actives largely listed as inhibitors; hit rate 3% among 360,000; AID 485364; further: nearly all actives have a fitted effect of over 60% in size
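Kinetic colorimetric format: TGR-catalysed, NADPH-driven DTNB reduction monitored via TNB absorbance. Enzyme dispensed at 20 nM; compound exposure 15 min at room temperature before reaction start.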
AmpC detergent: blocks E. coli AmpC beta-lactamase in detergent assay | P00811 | AmpC hydrolysis of nitrocefin, absorbance 480 nm, 0.01% Triton | Potency, µM (highest dose often 114 µM), for inactives: at the highest dose activity change, negative = inhibition, hits mostly inhibitors | hit rate 0.041% among 370,000;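 further: 0% = no-compound wells and -100% = no-enzyme wells; nearly all actives have a fitted effect of over 25% in size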
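AmpC (5.3 nM in the dispensed reagent) in 20 mM phosphate pH 7.0 with 0.01% (detergent screen) or 0.0001% Triton X-100 was preincubated with compounds for 15 min at room temperature. Nitrocefin was then added from an 800 uM solution, and hydrolysis was followed at 480 nm.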
Numbers without * were called inactive; ? = inconclusive; · = no result given. The list is not random: actives were taken first. Their share in the collection is about 3.3%. The call rests on the fitted dose curve; in most records, active means well fitted curve in the direction sought with a large enough effect; inconclusive means small, poorly fitted or top-dose-only effect, or another doubt; inactive means no such curve, though single readings can be large; an effect the other way counts as inactive or inconclusive. Unless noted, on the % scale 0 is the no-effect control and ±100 the full control effect; potency means the concentration at half of the fitted maximal effect.

SMILES | AmpC no deterg | Sm TGR block | AmpC detergent
O=C(NCCC(=O)N1CCN(S(=O)(=O)c2ccccc2)CC1)c1ccc(Br)cc1 | 62% | 6% | -2%
COc1ccc(-c2ccc(-c3cc(=O)oc4cc(OC)c(OC)c(OC)c34)cc2)cc1 | -22% | · | ·
CC(C)(C)c1ccc(C(=O)Nc2nnc(Cc3c[nH]c4ccccc34)s2)cc1 | 11µM* | 1% | -3%
Oc1cccc(Nc2ncnc3c2oc2ccccc23)c1 | -19% | 6% | -1%
CC1CCC(NC(=O)CCN2C(=O)C3C4C=CC(C4)C3C2=O)CC1 (configuration not stated) | -10% | -20% | -12%
O=c1oc2c(CN3CCOCC3)c(O)ccc2c2ccccc12 | -23% | 0% | ?
Cc1ccccc1Nc1c(N)c(=O)oc2ccccc12 | 0.32µM* | 0% | 2%
CCCC1c2ccc(C)n2CCN1C(=O)Nc1ccc(F)cc1 (configuration not stated) | 4% | 20µM* | -6%
O=C1NC[C@H](Cc2ccccc2)N(CC2CCCCC2)C1=O | 0% | 4% | 3%
O=C(Nc1ccc2c(c1)CCCN2C(=O)c1cccs1)c1ccc(F)c(F)c1 | · | -2% | 12%
O=C(CC(Sc1ccc(Br)cc1)C(=O)O)c1ccc(Br)cc1 (configuration not stated) | -26% | 0.28µM* | -21%
Cc1nc(-c2ccccc2)sc1CCNC(=O)C(=O)Nc1ccc2c(c1)OCO2 | · | 6% | 3%
O=C(NCc1ccco1)C1CC(c2c(Cl)cccc2Cl)=NO1 (configuration not stated) | -38% | 40µM* | -14%
COc1cc(/C=N/n2c(-c3ccccc3)n[nH]c2=S)cc(OC)c1O | -34% | 32µM* | -7%
Nc1c(C(=O)NCc2ccco2)c2nc3ccccc3nc2n1CCc1ccc(F)cc1 | -4% | ? | -3%
O=C(COC(=O)C1CC1)Nc1ccc(S(=O)(=O)N2CCOCC2)cc1 | -18% | · | ·
CCOc1ccc(OCC)c(NC(=O)c2cnc3c(-c4ccccc4)c(C)nn3c2C)c1 | · | -3% | 7%
CN(CCCC(=O)NCc1ccccc1)S(=O)(=O)c1ccc([N+](=O)[O-])cc1 | -2% | -8% | -11%
COc1cc(/C=C/C(=O)OCC(=O)NCc2cccs2)ccc1OC(F)F | -24% | -4% | -7%
CCCCCCn1cnc2c(c1=O)c1nc3ccccc3nc1n2Cc1cccs1 | -10% | 5% | ?
CCOC(=O)c1ccc([N+](=O)[O-])c(CS(=O)(=O)c2ccc(Cl)cc2)c1 | -41% | 14% | 0%
COc1ccc(CCNC(=O)c2cc(C)nc3c2c(C)nn3-c2ccccc2)cc1OC | · | 2% | 17%
COc1cc(C2NC(=S)NC(C)=C2C(=O)c2ccccc2)ccc1O (configuration not stated) | 14µM* | -3% | -5%
Fc1cccc(CN2CCN(Cc3nc(-c4cnccn4)no3)CC2)c1 | 16% | · | 12%
CCSC1=NC(C)(C)C=C(/C=C/c2ccc(Cl)cc2Cl)N1 | 29% | 18µM* | -7%
SMILES | AmpC no deterg | Sm TGR block | AmpC detergent
Brc1ccc(-c2ccc(CNCCSc3nnnn3-c3ccccc3)o2)cc1 | · | 18µM* | 18%
O=C(NCc1ccco1)c1nc2nc(-c3cccs3)cc(C(F)(F)F)n2n1 | -44% | 32µM* | -8%
C[C@H](NS(=O)(=O)c1ccc(Cl)cc1)C(=O)OCC(=O)c1ccc[nH]1 | -22% | 6% | -6%
NNC(=O)Nc1cccc(C(F)(F)F)c1 | -19% | 20% | 6%
COc1ccc(C(=O)C2CCCN(Cc3cccc4c3OCO4)C2)cc1OC (configuration not stated) | 31% | -5% | 3%
COc1ccc(S(=O)(=O)/N=C2/NC(=O)/C(=C\c3ccco3)S2)cc1 | -16% | 45µM* | -2%
COc1ccc(OC)c(C2CC(=O)N3CN(c4ccccc4)CSC3=C2C#N)c1 (configuration not stated) | -38% | 10µM* | ?
Cc1ccc(S(=O)(=O)/N=C(/Sc2ccccc2C(=O)O)c2ccccc2)cc1 | -22% | 35µM* | -5%
Cc1[nH]c2ccc(O)cc2c1CCN | -14% | 40µM* | ?
Cc1ccc(C)c(/C=N/n2cc(-c3ccccc3)[nH]c2=S)c1 | 16µM* | -14% | -13%
COC(=O)c1ccccc1S(=O)(=O)N1CCC(C(=O)OCC(=O)c2ccccc2OC)CC1 | 24% | 7% | 1%
Cc1cccc(OCC(=O)Nc2ccc(N3CCCC3)cc2)c1C | -6% | 32µM* | -14%
O=C(Nc1ccc2c(c1)CCCN2C(=O)c1cccs1)c1cccc(C(F)(F)F)c1 | · | 1% | 0%
COCc1ccc(CN2CCc3c([nH]c4ccccc34)C2CC(C)C)o1 (configuration not stated) | 33% | 35µM* | 3%
CCOCCCNC(=S)N1C2CCC1CC(NC(=O)NC13CC4CC(CC(C4)C1)C3)C2 (configuration not stated) | 136% | 17% | -1%
C/C(=N\NC(N)=S)c1ccc(-n2ccnc2)cc1 | -19% | -7% | -9%
O=C(CCc1nc2sc3c(c2c(=O)[nH]1)CCCC3)NCCc1ccccc1 | -9% | 2% | 3%
Cc1ccc(-c2cc(C(=O)NCCCn3ccnc3)c3cc(Br)ccc3n2)o1 | 87% | 1.6µM* | 0%
Cc1cc(NC(=O)CSc2nnc(NCc3ccco3)s2)no1 | -6% | -5% | -4%
COc1ccc(NC(=O)CN2C(=O)NC(C)(C3CC3)C2=O)cc1S(=O)(=O)N1CCCCC1 (configuration not stated) | -45% | 1% | ?
CCOc1ccccc1NC(=O)N1c2ccccc2Sc2ccccc21 | · | 9% | 3%
O=S(=O)(NCC(c1ccco1)S(=O)(=O)c1cccs1)c1ccc(F)c(C(F)(F)F)c1 (configuration not stated) | · | 0.1µM* | 0%
CCOC(=O)C(=CNc1ccccc1N1CCOCC1)C(=O)OCC | 55% | 0% | 4%
CC(=O)c1cccc(-n2c(CCC(=O)O)ccc2-c2ccccc2)c1 | -11% | 18µM* | -2%
Cc1ccccc1NC(=O)N1CCc2c(sc3c2CCCC3)C1c1ccccc1 (configuration not stated) | · | 1% | -1%
SMILES | AmpC no deterg | Sm TGR block | AmpC detergent
CCCc1[nH]nc2c1C(c1cc(OC)ccc1F)C(C#N)=C(N)O2 (configuration not stated) | -22% | ? | -14%
COc1ccc(Cl)cc1NC(=O)c1ncn(-c2ccccc2)n1 | · | 2% | 12%
CCOC(=O)c1cc2c(ccn2C)n1CC(=O)N1CCN(c2ccccc2)CC1 | 61% | -3% | 32µM*
CCOC(CNC(=O)C(=O)Nc1cc2c3c(c1)CCN3C(=O)CC2)OCC | -2% | 1% | 0%
Cc1ccc(NC(=O)CNC(=O)N2CC(=O)Nc3ccccc32)cc1F | -7% | 2% | -1%
CN(C)CC/C=C1\c2ccccc2Sc2ccc(Cl)cc21 | 52% | -7% | ?
CCOC(=O)c1nnn(-c2nonc2-n2cccc2)c1CCl | -24% | 8.9µM* | 4%
